# Measured values: PubChem BioAssay (Tox21)
# A number with no mark means an inactive call. Records with an inconclusive call do not appear. Entries that show only a call come without a potency. Calls of active or inactive are those of the source. Unless noted, calls follow the shape of the full dose curve.
# Columns and labels:
# [1] = Nuclear factor erythroid 2-related factor 2/antioxidant responsive element (Nrf2/ARE) small molecule agonists: qHTS cell viability counter screen in human keratinocytes (AID 1919968; active = well fitted curve in the direction sought with a large enough effect in the repeat runs; an effect the other way counts as inactive or inconclusive; also: nearly all actives have a fitted effect of over 55% in size)
# How it was run: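 Seed 1,500 KeratinoSens cells per well, then incubate 5 h at 37 C/5% CO2. Add compounds in DMSO and incubate 23 h. Add CellTiter-Fluor, wait 1 h and read fluorescence.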
# [2] = Nuclear factor erythroid 2-related factor 2/antioxidant responsive element (Nrf2/ARE) small molecule agonists: luciferase reporter gene qHTS assay in human keratinocytes (AID 1919969); also: nearly all actives have a fitted effect of over 35% in size
# [3] = biological target: Gonadotropin-releasing hormone receptor (Homo sapiens) (UniProt P30968); assay: Human gonadotropin-releasing hormone receptor (GnRHR) small molecule agonists, calcium flux assay in GnRHR-HEK293 cells (AID 1920063); also: nearly all actives have a fitted effect of over 35% in size
# Chain of Gonadotropin-releasing hormone receptor (Homo sapiens) (P30968 whole entry, looked up): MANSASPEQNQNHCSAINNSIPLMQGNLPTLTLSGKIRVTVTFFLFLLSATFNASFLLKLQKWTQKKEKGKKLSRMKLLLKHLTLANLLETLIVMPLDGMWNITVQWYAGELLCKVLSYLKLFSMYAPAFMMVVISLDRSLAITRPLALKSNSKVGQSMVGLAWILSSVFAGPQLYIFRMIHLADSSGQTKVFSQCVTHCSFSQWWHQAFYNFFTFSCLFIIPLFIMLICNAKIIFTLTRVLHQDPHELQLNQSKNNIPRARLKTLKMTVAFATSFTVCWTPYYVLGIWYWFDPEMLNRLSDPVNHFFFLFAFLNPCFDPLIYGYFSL
# How it was run: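 Cells: HEK293 stably expressing human GnRHR. Steps: overnight (18 h) culture, 1 h calcium dye loading at 37 C, compound addition, kinetic fluorescence read at 480/540 nm. Each compound tested at 15 concentrations in triplicate.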
# [4] = biological target: KiSS-1 receptor (Homo sapiens) (UniProt Q969F8); assay: Human kisspeptin (KISS1R) small molecule agonists, calcium flux assay in KISS1R-HEK293 cells (AID 1920064; active = well fitted curve in the direction sought with a large enough effect in the repeat runs; an effect the other way counts as inactive or inconclusive)
# Chain of KiSS-1 receptor (Homo sapiens) (Q969F8 whole entry, looked up): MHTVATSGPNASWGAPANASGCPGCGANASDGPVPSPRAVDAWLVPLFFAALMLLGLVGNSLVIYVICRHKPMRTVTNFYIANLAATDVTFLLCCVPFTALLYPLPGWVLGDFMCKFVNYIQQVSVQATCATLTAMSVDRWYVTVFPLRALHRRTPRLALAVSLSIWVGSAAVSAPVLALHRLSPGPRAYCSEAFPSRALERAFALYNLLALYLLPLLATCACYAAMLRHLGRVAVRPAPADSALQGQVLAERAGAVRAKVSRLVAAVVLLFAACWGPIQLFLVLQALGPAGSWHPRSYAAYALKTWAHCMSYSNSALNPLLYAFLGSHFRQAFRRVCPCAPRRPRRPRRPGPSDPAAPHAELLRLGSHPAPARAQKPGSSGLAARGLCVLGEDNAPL
# How it was run: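 Cells plated and incubated 18 h; dye added, 1 h at 37 C; compounds in DMSO pinned in; signal read at 480/540 nm every second for 3 min. Each compound tested at 15 concentrations in triplicate.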
# [5] = G protein-coupled receptor (GPCR) small molecule agonists, calcium flux assay: HEK293 wild type cell line counter screen (AID 1920065)
# How it was run: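 Counter-screen of the Tox21 10K library for non-specific calcium release: dye-loaded cells received compounds in DMSO and were monitored by kinetic fluorescence (480/540 nm, 3 min). Fifteen concentrations, run in triplicate.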
# [6] = p53 small molecule agonists, cell-based qHTS assay with human liver microsomes (AID 1963577);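 also: p53 response element beta-lactamase reporter cells with liver microsomes plus NADPH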
# How it was run: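 In this qHTS, p53 response-element beta-lactamase cells receive test compound together with a microsome/NADPH activating system (0.5 mg/mL final each) and are incubated 16 h at 37 C before LiveBLAzer fluorescence detection.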
# [7] = p53 small molecule agonists, cell-based qHTS assay with rat liver microsomes (AID 1963578)
# How it was run: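 Agonist mode in p53RE-bla reporter cells, with compounds co-incubated 16 h at 37 C alongside 0.5 mg/mL rat liver microsomes and 0.5 mg/mL NADPH (final), followed by a 2 h LiveBLAzer detection step.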
# [8] = p53 small molecule agonists, cell-based qHTS assay with human liver microsomes: qHTS cell viability counter screen (AID 1963579); also: nearly all actives have a fitted effect of over 45% in size
# How it was run: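 Metabolically activated exposure: compounds, human liver microsomes and NADPH (0.5 mg/mL final apiece) were added to p53RE-bla cells seeded 5 h earlier, left 16 h at 37 C, and then assessed for viability by CellTiter-Glo luminescence.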
# [9] = p53 small molecule agonists, cell-based qHTS assay with rat liver microsomes: qHTS cell viability counter screen (AID 1963580); also: nearly all actives have a fitted effect of over 45% in size
# How it was run: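 Viability is assessed in parallel with the p53 reporter read: HCT-116 p53RE-bla cells receive compounds plus rat microsomes and NADPH (0.5 mg/mL final apiece), incubate 16 h at 37 C, and then CellTiter-Glo luminescence is recorded.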
# [10] = p53 small molecule agonists, cell-based qHTS assay: qHTS cell viability counter screen (AID 1963581); also: nearly all actives have a fitted effect of over 45% in size
# How it was run: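 Cells: HCT-116 with p53 response element-driven beta-lactamase. Treatment: 16 h, 37 C, compounds in DMSO. Read: CellTiter-Glo luminescence after 30 min RT.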
# [11] = p53 small molecule agonists, cell-based qHTS assay (AID 1963582; active = well fitted activation curve with a large enough effect in the signal ratio in the repeat runs, not every such curve was filed as active; the % refers to the signal ratio)
# How it was run: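 Quantitative HTS in p53RE-bla cells: after a 5 h settling period, compounds delivered in DMSO were left on cells for 16 h at 37 C, and reporter induction was measured as fluorescence following 2 h substrate loading.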
# [12] = biological target: 5-hydroxytryptamine receptor 2A (Homo sapiens) (UniProt P28223); assay: 5-hydroxytryptamine receptor 2A (HTR2A) small molecule agonists, cell-based qHTS assay (AID 1963587); also: nearly all actives have a fitted effect of over 30% in size
# Chain of 5-hydroxytryptamine receptor 2A (Homo sapiens) (P28223 whole entry, looked up): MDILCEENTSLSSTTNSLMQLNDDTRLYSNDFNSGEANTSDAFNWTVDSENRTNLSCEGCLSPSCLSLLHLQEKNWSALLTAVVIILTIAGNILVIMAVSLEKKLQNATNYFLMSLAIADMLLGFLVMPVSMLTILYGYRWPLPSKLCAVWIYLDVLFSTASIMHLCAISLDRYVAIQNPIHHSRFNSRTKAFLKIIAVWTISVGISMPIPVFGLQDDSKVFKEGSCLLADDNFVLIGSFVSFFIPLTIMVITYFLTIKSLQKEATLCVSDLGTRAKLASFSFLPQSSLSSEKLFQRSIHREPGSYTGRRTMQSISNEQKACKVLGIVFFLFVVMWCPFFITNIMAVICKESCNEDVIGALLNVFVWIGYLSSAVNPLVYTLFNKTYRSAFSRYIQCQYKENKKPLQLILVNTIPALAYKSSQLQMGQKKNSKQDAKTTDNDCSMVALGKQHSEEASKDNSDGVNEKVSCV
# How it was run: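 CHO cells stably expressing human HTR2A, plated 18 h, loaded with calcium dye 1 h at 37 C. Agonist mode: compounds added and intracellular calcium fluorescence recorded kinetically for 2 min at 1 sec intervals.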
# [13] = biological target: Muscarinic acetylcholine receptor M1 (Homo sapiens) (UniProt P11229); assay: Cholinergic receptor muscarinic 1 (CHRM1) small molecule antagonists, cell-based qHTS assay (AID 1963588); also: nearly all actives have a fitted effect of over 40% in size; also: potency is read from the fitted curve at half-maximal effect
# Chain of Muscarinic acetylcholine receptor M1 (Homo sapiens) (P11229 whole entry, looked up): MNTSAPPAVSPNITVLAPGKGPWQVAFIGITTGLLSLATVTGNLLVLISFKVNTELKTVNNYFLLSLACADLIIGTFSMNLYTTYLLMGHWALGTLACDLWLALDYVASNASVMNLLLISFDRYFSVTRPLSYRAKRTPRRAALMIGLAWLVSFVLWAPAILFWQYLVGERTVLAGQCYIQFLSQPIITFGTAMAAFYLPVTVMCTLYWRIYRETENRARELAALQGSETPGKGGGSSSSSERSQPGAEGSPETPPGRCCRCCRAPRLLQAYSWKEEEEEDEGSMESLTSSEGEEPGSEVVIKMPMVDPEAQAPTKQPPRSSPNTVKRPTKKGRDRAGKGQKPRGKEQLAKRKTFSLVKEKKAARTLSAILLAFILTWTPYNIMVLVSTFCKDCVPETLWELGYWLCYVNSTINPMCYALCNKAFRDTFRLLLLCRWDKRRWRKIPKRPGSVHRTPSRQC
# How it was run: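 CHRM1-CHO calcium-flux assay, antagonist mode. Cells were seeded 18 h, dye-loaded 1 h at 37 C and given compound for 5 min at RT, then acetylcholine was added at 50nM. FDSS fluorescence was read 3 min; 15 concentrations, three runs.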
# [14] = biological target: Muscarinic acetylcholine receptor M1 (Homo sapiens) (UniProt P11229); assay: Cholinergic receptor muscarinic 1 (CHRM1) small molecule agonists, cell-based qHTS assay (AID 1963589); also: nearly all actives have a fitted effect of over 35% in size
# How it was run: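 Agonist-mode qHTS in CHO cells stably carrying human muscarinic M1. Intracellular calcium is tracked by fluorescence every second after compound transfer; each compound runs at 15 concentrations in three independent runs.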
# [15] = cAMP Responsive Elements (CRE) small molecule agonists, cell-based qHTS assay (AID 1963590)
# How it was run: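 Agonist mode qHTS in CRE-bla HEK 293T cells: compounds dosed from DMSO for 3 h at 37 C/5% CO2, followed by LiveBLAzer B/G FRET substrate for 2 h at room temperature.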
# [16] = cAMP Responsive Elements (CRE) small molecule antagonists, cell-based qHTS assay (AID 1963591; active = well fitted inhibition curve with a large enough effect in the signal ratio in the repeat runs, not every such curve was filed as active; the % refers to the signal ratio)
# How it was run: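 Antagonist mode: test compounds are co-incubated with the adenylyl cyclase activator NKH477 (0.25 uM final) on CRE-bla HEK293T cells for 3 h at 37 °C, followed by LiveBLAzer substrate loading.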
# [17] = biological target: Beta-2 adrenergic receptor (Homo sapiens) (UniProt P07550); assay: Adrenergic beta2 receptor (ADRB2) small molecule antagonists, cell-based qHTS assay (AID 1963592); also: series mostly up to about 92 µM; nearly all actives have a fitted effect of over 50% in size
# Chain of Beta-2 adrenergic receptor (Homo sapiens) (P07550 whole entry, looked up): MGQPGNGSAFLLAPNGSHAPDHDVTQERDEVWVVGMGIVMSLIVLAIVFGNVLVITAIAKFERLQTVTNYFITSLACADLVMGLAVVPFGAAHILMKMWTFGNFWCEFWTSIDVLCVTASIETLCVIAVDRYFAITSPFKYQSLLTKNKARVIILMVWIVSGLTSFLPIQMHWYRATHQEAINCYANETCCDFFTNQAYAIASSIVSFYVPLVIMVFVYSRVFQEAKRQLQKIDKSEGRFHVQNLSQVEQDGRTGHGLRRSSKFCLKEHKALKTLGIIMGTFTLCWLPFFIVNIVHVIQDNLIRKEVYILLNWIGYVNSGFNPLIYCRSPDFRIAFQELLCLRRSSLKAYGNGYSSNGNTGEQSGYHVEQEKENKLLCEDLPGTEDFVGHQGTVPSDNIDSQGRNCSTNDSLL
# How it was run: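 Cells (CHO, stable ADRB2 overexpression) incubated 18-20hr at 37C; compounds added from DMSO; agonist mix (1nM isoproterenol, 100uM IBMX, 25uM Ro-20-1724) added; 0.5hr RT; d2-cAMP and anti-cAMP-cryptate added; 1hr RT; 665/615 nm read.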
# [18] = biological target: D(2) dopamine receptor (Homo sapiens) (UniProt P14416); assay: Dopamine D2 receptor (DRD2) small molecule agonists, cell-based qHTS assay (AID 1963594); also: nearly all actives have a fitted effect of over 35% in size
# Chain of D(2) dopamine receptor (Homo sapiens) (P14416 whole entry, looked up): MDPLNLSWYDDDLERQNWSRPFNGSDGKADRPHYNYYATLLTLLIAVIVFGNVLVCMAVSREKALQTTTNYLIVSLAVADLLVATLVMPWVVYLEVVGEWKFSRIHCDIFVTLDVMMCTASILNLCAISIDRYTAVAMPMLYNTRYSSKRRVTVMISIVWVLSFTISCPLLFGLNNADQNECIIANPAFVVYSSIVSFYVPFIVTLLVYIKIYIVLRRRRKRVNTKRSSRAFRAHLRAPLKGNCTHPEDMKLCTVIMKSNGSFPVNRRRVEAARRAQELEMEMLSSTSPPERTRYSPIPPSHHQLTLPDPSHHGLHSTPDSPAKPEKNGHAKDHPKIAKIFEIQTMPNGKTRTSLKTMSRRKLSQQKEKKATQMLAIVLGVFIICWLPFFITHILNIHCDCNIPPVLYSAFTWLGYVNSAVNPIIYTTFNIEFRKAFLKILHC
# How it was run: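 HEK293 cells stably expressing human DRD2, pre-treated with PDE inhibitor Ro20-1724 (0.1 mM final) and compound 10 min at room temperature, then stimulated with NKH477 (200nM […]) for 30 min. cAMP read by HTRF (665/620 nm).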
# [19] = biological target: D(2) dopamine receptor (Homo sapiens) (UniProt P14416); assay: Dopamine D2 receptor (DRD2) small molecule antagonists, cell-based qHTS assay (AID 1963595; active = well fitted inhibition curve with a large enough effect in the signal ratio in the repeat runs, with a control signal flat; the % refers to the signal ratio)
# How it was run: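 DRD2-HEK293; 0.1 mM Ro20-1724; cpd 10 min RT; NKH477 200 nM + quinpirole 12 nM, 30 min RT; HTRF cAMP (cAMP-d2/anti-cAMP cryptate), 665/620 nm ratio after 1 h.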
# [20] = biological target: 5-hydroxytryptamine receptor 2A (Homo sapiens) (UniProt P28223); assay: 5-hydroxytryptamine receptor 2A (HTR2A) small molecule antagonists, cell-based qHTS assay (AID 1963586); also: nearly all actives have a fitted effect of over 45% in size
# How it was run: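 Antagonist-mode intracellular calcium assay: DOI (4 nM) added after 5 min compound pre-incubation at room temperature to dye-loaded HTR2A-CHO cells. Fluorescence followed for 3 min, sampled every second.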
Structure (SMILES),Potency [1],Potency [2],Potency [3],outcome [4],outcome [5],Potency [6],Potency [7],Potency [8],Potency [9],Potency [10],Potency [11],Potency [12],Potency [13],Potency [14],Potency [15],Potency [16],Potency [17],Potency [18],Potency [19],Potency [20]
CCOC(=O)C(=O)CCCCCCl,inactive,inactive,inactive,inactive,inactive,inactive,inactive,inactive,inactive,inactive,inactive,inactive,inactive,inactive,inactive,inactive,inactive,inactive,inactive,–
CCN1CN(CC)CN(CC)C1,inactive,inactive,inactive,inactive,inactive,inactive,inactive,inactive,inactive,inactive,inactive,–,–,inactive,inactive,–,inactive,inactive,inactive,inactive
CCOC(=O)c1ccc(OC(=O)CCCCCN=C(N)N)cc1,inactive,inactive,inactive,inactive,inactive,inactive,inactive,inactive,inactive,inactive,inactive,inactive,7.29 µM (active),inactive,inactive,inactive,inactive,inactive,–,–
CCCCOC(=O)CC,inactive,inactive,inactive,inactive,inactive,inactive,inactive,inactive,inactive,inactive,inactive,inactive,inactive,inactive,inactive,inactive,inactive,inactive,inactive,–
